These results are taken from PubChem BioAssay AID1326 (NMMLSC, 2008).

The campaign covered roughly 190,000 compounds. About 130 (0.068%) were called active. Only a selection was taken, and actives are over-represented in it overall. A number with no mark means an inactive call. No stated cut-off is given here; in the data, active means inhibition above about 40%; inactive means the rest.

ATP-dependent translocase ABCB1 (Homo sapiens), sequence (P08183 whole entry, looked up): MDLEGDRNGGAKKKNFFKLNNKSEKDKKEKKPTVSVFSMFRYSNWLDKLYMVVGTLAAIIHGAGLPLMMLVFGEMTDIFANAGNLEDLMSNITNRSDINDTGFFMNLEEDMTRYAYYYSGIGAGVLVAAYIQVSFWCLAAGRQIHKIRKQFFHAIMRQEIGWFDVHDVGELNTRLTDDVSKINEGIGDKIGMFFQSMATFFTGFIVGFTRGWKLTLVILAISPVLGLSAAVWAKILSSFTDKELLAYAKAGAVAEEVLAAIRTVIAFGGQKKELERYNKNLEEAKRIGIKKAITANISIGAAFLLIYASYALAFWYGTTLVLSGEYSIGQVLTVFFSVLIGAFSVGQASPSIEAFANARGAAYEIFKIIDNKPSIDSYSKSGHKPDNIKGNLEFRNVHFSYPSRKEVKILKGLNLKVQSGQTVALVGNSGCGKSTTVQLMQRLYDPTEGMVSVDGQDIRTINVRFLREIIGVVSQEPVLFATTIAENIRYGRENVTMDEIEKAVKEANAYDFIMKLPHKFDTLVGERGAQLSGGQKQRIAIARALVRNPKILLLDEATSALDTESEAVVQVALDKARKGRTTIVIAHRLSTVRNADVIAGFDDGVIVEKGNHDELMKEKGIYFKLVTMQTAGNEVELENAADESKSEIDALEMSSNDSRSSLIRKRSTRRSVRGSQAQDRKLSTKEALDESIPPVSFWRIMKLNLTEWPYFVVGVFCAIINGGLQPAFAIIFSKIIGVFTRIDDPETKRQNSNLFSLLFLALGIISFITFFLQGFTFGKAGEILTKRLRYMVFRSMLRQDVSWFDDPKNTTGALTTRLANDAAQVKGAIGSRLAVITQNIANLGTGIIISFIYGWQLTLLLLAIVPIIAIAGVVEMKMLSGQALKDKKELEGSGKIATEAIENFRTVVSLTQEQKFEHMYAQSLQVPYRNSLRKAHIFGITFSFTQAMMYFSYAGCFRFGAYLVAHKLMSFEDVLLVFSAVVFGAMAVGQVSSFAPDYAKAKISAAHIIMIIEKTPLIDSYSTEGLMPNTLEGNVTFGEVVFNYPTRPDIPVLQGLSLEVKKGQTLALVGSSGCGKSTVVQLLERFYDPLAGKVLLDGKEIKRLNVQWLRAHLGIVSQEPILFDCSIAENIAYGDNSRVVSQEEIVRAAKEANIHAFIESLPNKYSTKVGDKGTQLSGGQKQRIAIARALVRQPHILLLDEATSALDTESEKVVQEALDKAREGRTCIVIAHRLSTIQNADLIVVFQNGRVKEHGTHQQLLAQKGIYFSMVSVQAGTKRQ

This assay addresses ATP-dependent translocase ABCB1 (Homo sapiens) (UniProt P08183). Description: blockers of ABCB1-mediated dye efflux – cell-based, multiplex, flow cytometry, ABCG2 counter-screen, primary screen (AID 1326).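 Further: 0% = vehicle and 100% = reference inhibitor; higher value means more JC-1 retained so stronger ABCB1 efflux block.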 The conditions noted are these: CCRF-Adr cells, JC-1 efflux, at 6.6 µM, active compounds read high. Background: In flow cytometry, cells or beads pass a laser one at a time.
A word on the inhibition: it is the drop in the measured response relative to a control, in per cent. With `CNC(=O)C(=O)N/N=C/c1ccccn1`, the inhibition is -0.01%.

`CCOC(=O)c1ccc(NC(=S)Nc2cc(C)cc(C)n2)cc1`: the inhibition is 1.25%.

`Cc1c(C(=O)c2cccc([N+](=O)[O-])c2)c2ccccn2c1CCC#N`: the inhibition was 2.01%.

`Cc1cccc2cc(CN(Cc3ccc4c(c3)OCO4)Cc3nnnn3C3CCCC3)c(=O)[nH]c12`: the inhibition is 7.85%.

Take `Cc1nc(CC(=O)NNS(=O)(=O)c2ccc(F)c(Cl)c2)cs1`: the inhibition was 1.15%.

In the case of `COC(=O)c1ccc(CSc2nncn2N)cc1`, the inhibition was -0.7%.

For `COC(=O)c1ccc(C(NC(=O)OCc2ccccc2)/C(C)=C/[C@@H](C)C(=O)NCc2ccc(OC)c(OC)c2)cc1` (stereo not given in full), the inhibition was 9.15%.

Consider `COC(=O)c1cc(NC(=O)CN2CCN(C(C)=O)CC2)cc(C(=O)OC)c1`, for which the inhibition was 1.14%.

In the case of `CCC(C(=O)Nc1ccc(C(C)C)cc1)c1ccccc1` (stereo not given), the inhibition is 0.19%.

Turning to `CN(c1ccccc1)S(=O)(=O)c1cc(C(=O)OCC(=O)N2CCN(C(=O)c3ccco3)CC2)ccc1Cl`, the inhibition is 0.19%.

As for `O=C(CN1CCCCCC1)NCCN1C(=O)S/C(=C\c2ccccc2Cl)C1=O`, the inhibition was 0.67%.

For the molecule `Nc1nc(CC(=O)CSc2ccc(Cl)cc2)nc(Nc2ccc(F)cc2)n1`, the inhibition was 0.01%.

For the molecule `O=C(c1ccc(N2CCOCC2)c([N+](=O)[O-])c1)N1CCN(S(=O)(=O)c2cccs2)CC1`, the inhibition is 0.44%.

Take `O=C(Oc1c(-c2ccco2)oc2ccccc2c1=O)c1cccnc1`: the inhibition is 1.71%.

As to `O=C(C1CCCO1)N1CCN(C(=S)NC2CC2)CC1` (stereo not given), the inhibition was 0.55%.

With `Cc1ccc(O)c(-c2cc(C(=O)Nc3c(C)n(C)n(-c4ccccc4)c3=O)[nH]n2)c1`, the inhibition was 0.33%.

Turning to `CCc1ccc(Nc2nnc(SCC(=O)c3ccc4c(c3)NC(=O)CO4)s2)cc1`, the inhibition is -0.13%.

Regarding `Cc1ccc(C)c(-n2nnnc2SCC(=O)c2c(N)n(C)c(=O)n(C)c2=O)c1`, the inhibition was -0.82%.

As to `CCN1/C(=C\c2ccc3ccccc3[n+]2CC)Sc2cc(C)ccc21`, the inhibition is 19.6%.

On to `CNC(=S)N1CCC(NC(=O)C(Cc2ccc(F)cc2)NC(C)=O)CC1` (stereo not given), for which the inhibition was 0.7%.

Take `CN(C)c1nc(N)nc(Cn2nnc(-c3ccc(C(F)(F)F)cc3)n2)n1`: the inhibition was -0.39%.

In the case of `CCC(C)(C)NC(=O)C(c1cccc(OC)c1OC)N(CC(C)C)C(=O)CCC(=O)Nc1cc(C)on1` (stereo not given), the inhibition is 1.31%.

`CC1CN(CCCOc2ccccc2-c2ccccc2)CC(C)O1` (stereo not given): the inhibition is 3.45%.

For `NS(=O)(=O)c1ccc(NC(=O)/C=C/c2ccccc2Cl)cc1`, the inhibition was 0.51%.

For the molecule `CCS(=O)(=O)c1ccc(O)c(NC(=O)COc2ccc(Cl)cc2)c1`, the inhibition is 0.2%.

With `Cc1ccc(-n2c(SCC(=O)Nc3ncc(Cl)cc3Cl)nc3ccccc32)cc1`, the inhibition was 56.9% (active).

For `CCCc1cc(=O)[nH]c(SCc2cc(=O)oc3c(C)c(C)ccc23)n1`, the inhibition is -1.22%.

For `COc1ccccc1N1CCN(/N=C\C(Br)=C\c2ccccc2)CC1`, the inhibition was 0.81%.

As for `CCCN1CNC(=S)N(CCc2ccccc2)C1`, the inhibition is 0.53%.

`COc1cccc(C(O)Cc2nc3ccccc3n2C)c1OC` (stereo not given): the inhibition is -0.47%.

In the case of `Cc1sc2nc(COC(=O)C(NC(=O)c3ccc(Cl)cc3Cl)C(C)C)[nH]c(=O)c2c1C` (stereo not given), the inhibition is -0.58%.

Take `CCC(=O)/C(=C(/O)c1ccccc1)c1nc2ccccc2[nH]1`: the inhibition is 0.14%.

For the molecule `CCC1SC(CC)C(=O)N(CC(=O)NC2CCCCC2)C1=O` (stereo not given), the inhibition was 0.07%.

With `CC(=O)c1ccc(NC(=O)CSC(=S)N2CCCC2)cc1`, the inhibition is 0.83%.

Take `Cc1nn(CCOc2ccc(Br)cc2)c(C)c1[N+](=O)[O-]`: the inhibition is 1.06%.

For the molecule `CC(=O)Nc1ccc(C(=O)CSc2nc3ccc(C)cc3[nH]2)cc1`, the inhibition is -0.95%.

Turning to `Cc1nnsc1C(=O)Nc1cccc(Cl)c1C`, the inhibition was 0.41%.

As for `CCOc1cnc(C(=O)NNC(=O)c2ccccc2Br)o1`, the inhibition was -0.12%.

Take `CN(CCOc1ccccc1)Cc1nc2cc(Cl)ccc2c(=O)[nH]1`: the inhibition was 0.26%.

For the molecule `CCC(CC)c1nnc(NC(=O)/C=C/c2ccco2)s1`, the inhibition was 0.26%.

Take `COC(=O)c1nn(-c2cccc(Cl)c2)ccc1=O`: the inhibition is -0.18%.

With `NS(=O)(=O)c1cccc(NC(=O)CSc2nc3ccccc3n2-c2ccccc2)c1`, the inhibition was -1.23%.

As for `C=CCn1c(SCC(=O)c2ccc(Br)cc2)nnc1C(C)NC(=O)Cc1ccc(OC)cc1` (stereo not given), the inhibition was 1.19%.

`COc1cc(NC(=S)NCc2ccc(S(N)(=O)=O)cc2)cc(OC)c1`: the inhibition was -0.49%.

Take `CCOc1ccc(C(=O)Nc2cccc(SC)c2)cc1`: the inhibition was 0.08%.

As to `N#Cc1c(NC(=O)C2CCCO2)sc2c1CCCCC2` (stereo not given), the inhibition is 1.4%.

`Cc1c(CCOC(=O)c2cc([N+](=O)[O-])ccc2Cl)sc[n+]1CCCCS(=O)(=O)[O-]`: the inhibition is 1.17%.

With `COCCn1c(C)cc(C(=O)CSc2nc3ccccc3c(=O)n2C(C)COC)c1C` (stereo not given), the inhibition is 2.97%.

Take `Cc1cc(C)cc(NC(=O)COC(=O)c2cc(C)oc2C)c1`: the inhibition is 1.39%.

`CC(C)(C)n1ncc2c(=O)n(Cc3ccc(Cl)cc3)cnc21`: the inhibition is 0.59%.

`COc1ccc(Br)cc1/C=N/Nc1ccc(Cl)c(C(=O)O)c1`: the inhibition was -0.4%.

As for `COc1ccc2c(-c3ccccc3)cc(SCC(=O)N(C)C3CCS(=O)(=O)C3)nc2c1` (stereo not given), the inhibition is 1.15%.

As to `C/C(=N/OC(=O)c1cccc(C(F)(F)F)c1)c1cnccn1`, the inhibition is -0.43%.

On to `CC(C)CN1CCNC(=O)C1CC(=O)N(C)CC1CCOCC1` (stereo not given), for which the inhibition is 0.15%.

In the case of `O=c1[nH]c2cccnc2n(CCNc2ncc(C(F)(F)F)cc2Cl)c1=O`, the inhibition was 0.11%.

Consider `Cc1ccc(Nc2c(F)c(F)c(F)c(F)c2C(=O)O)c(C)c1`, for which the inhibition is -0.24%.

Regarding `COc1ccc(CN2CCNC(=O)C2CC(=O)N(C)Cc2ccccn2)cc1OC` (stereo not given), the inhibition was 0.3%.

As for `CC(C)OCCCNC(=O)c1ccc(C2SCC(=O)N2Cc2ccco2)cc1` (stereo not given), the inhibition is 1.04%.

In the case of `COc1ccccc1NC(=O)c1cc(Cl)nnc1Cl`, the inhibition was 1.04%.

As for `C=C(C)c1cccc(C(C)(C)NC(=O)NCCN(CC)CC)c1`, the inhibition is 0.61%.

On to `CC[C@H](C)[C@@H](C(=O)N1CCNCC1)n1cc([C@@H](N)Cc2ccc(O)cc2)nn1`, for which the inhibition is 0.31%.

With `COc1ccc(C2OCC3(CO2)SC(=O)NC3=O)cc1OC` (stereo not given), the inhibition was -0.28%.

For the molecule `CCCCCc1nnc(NC(=O)c2ccc(=O)n(C)n2)s1`, the inhibition is 0.44%.

As for `COc1ccc(/C=N/Nc2ncnc3sc4c(c23)CCCC4)cc1O`, the inhibition was -0.22%.

Turning to `Cc1cc(/C=C2/SC(=O)N(CC(=O)N3CCCC3)C2=O)ccc1N1CCOCC1`, the inhibition was 1.48%.

Take `COc1cc2[nH]c(=O)n(Cc3ccc(C(=O)NC4CCN(Cc5ccccc5)CC4)cc3)c(=O)c2cc1OC`: the inhibition is 0%.

Regarding `CCC(=O)/C=C1\Sc2ccccc2N1CC`, the inhibition is 0.19%.

For `Cc1ccc2nc(-c3cccnc3)c(NC3CCCC3)n2c1`, the inhibition is 1.9%.

Consider `CCOc1ccc2nc(NC(=O)c3cc([N+](=O)[O-])ccc3N3CCOCC3)sc2c1`, for which the inhibition was -1.41%.

Turning to `c1ccc(CN=C2Nc3ccccc3CS2)nc1`, the inhibition was 0.26%.

As for `COc1ccc(-n2nnnc2SCC(=O)NCc2cccs2)cc1`, the inhibition was 2.4%.

`COCC(C)n1c(C)cc(C(=O)COc2ccc(C)nc2[N+](=O)[O-])c1C` (stereo not given): the inhibition was 0%.

With `Cc1ccc(C)c(NS(=O)(=O)c2ccc(OCC(=O)NCc3cccnc3)cc2)c1`, the inhibition is -0.02%.

On to `Cc1ccccc1C1=NC(C(F)(F)F)(C(F)(F)F)c2c(n(-c3ccc(F)cc3)c(=O)[nH]c2=O)N1`, for which the inhibition is 0%.

In the case of `COc1ccc(CNC(=O)COC(=O)/C=C/c2ccc(S(=O)(=O)N3CCOCC3)cc2)cc1`, the inhibition is -0.38%.

With `CCC(C)(C)NC(=O)CN(C(=O)C(=O)Nc1ccc2c(c1)OCCO2)C(C)(C)CC`, the inhibition is 2.48%.

As for `Cc1ccc2c(c1)C1CN(C)CCC1N2C(=S)Nc1ccc(Cl)cc1Cl` (stereo not given), the inhibition is -0.2%.

In the case of `CCOC(=O)C1=C(C)NC(=S)NC1c1cccs1` (stereo not given), the inhibition is -0.3%.

For `Cc1ccccc1-c1n[nH]c(=S)n1C`, the inhibition is -0.08%.

`Cc1ccc(C(NC(=O)N2CCCC2)C(Cl)(Cl)Cl)cc1F` (stereo not given): the inhibition was 0.9%.

As for `C#CCOCCOCCOCCNc1nc(N2CCN(C(=O)[C@H](CCCCN)n3cc([C@@H](N)C(C)CC)nn3)CC2)nc(N2CCN(C(=O)[C@H](Cc3ccc(O)cc3)n3cc([C@@H](N)C(C)CC)nn3)CC2)n1` (stereo not given in full), the inhibition was 0.44%.

As to `CC(C)/C=N/NC(=O)c1cc(Br)ccc1O`, the inhibition was 0.05%.

Turning to `COc1cc(C(=S)NCc2ccccc2)cc(Br)c1O`, the inhibition is -0.65%.

With `CC(=O)Cc1nsc(NC(=O)c2ccc(Cl)cc2Cl)n1`, the inhibition is -0.31%.

For `N#Cc1cnn2cc(CCN3CCOCC3)c(-c3ccc(F)cc3)nc12`, the inhibition is 1.26%.

`Nc1ccc(Cl)c(S(=O)(=O)Nc2ccccc2Cl)c1`: the inhibition is 0.19%.

For the molecule `COc1ccc(-c2[nH]ncc2CN(Cc2nccn2C)C(C)C)cc1F`, the inhibition was 2.14%.

For `Cc1ccccc1Nc1scc(-c2ccc(Br)cc2)[n+]1-c1ccccc1C`, the inhibition was -2.63%.

Regarding `COC(=O)c1ccc(COC(=O)c2cnccn2)cc1`, the inhibition is 0.17%.

Take `CSc1ncccc1C(=O)N1CCCC(CCC(=O)NCc2ccccc2F)C1` (stereo not given): the inhibition was -0.56%.

In the case of `C/C(=N\NC(=O)C(N)=O)c1ccc2c(c1)OCCO2`, the inhibition is 1.58%.

Consider `COc1ccccc1NC(=O)CCSc1nnc(-c2ccc(O)cc2)o1`, for which the inhibition is 0.42%.

Take `Cc1nc(CN2CCN(C(=O)CCc3nnc(Cc4c[nH]c5ccccc45)o3)CC2)cs1`: the inhibition was -1.57%.

Turning to `Cc1ccc(C)c(NC(=O)CCC(=O)N/N=C2/CC(=O)CC(C)(C)C2)c1`, the inhibition was 0.24%.

Turning to `O=C(Cc1c[nH]c2ccccc12)N/N=C/c1cccc(F)c1`, the inhibition is -0.1%.
